# Compound activity (PubChem BioAssay)
# SKKanGAS inh: inhibitors of SKKanGAS S. pyogenes growth in kanamycin (SK-promoter or general growth effect); BacTiter-Glo, 6 h; inhibition, % at 7.5 µM; actives 1.3% (n = 300,000); AID 1662;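 active = mean replicate score, as percent of positive control median, at least 50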;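 also: strain carries kanamycin resistance gene driven by streptokinase promoter and grows in 40 µg/ml kanamycin; loss of luminescence reflects streptokinase promoter inhibition or plain growth inhibition; 0% = median of DMSO wells and 100% = positive control at its reference dose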
# IEC-6 cytotox: kills IEC-6 intestinal cells in KLF5 counter-screen; IEC-6 cytotoxicity, luminescence viability; AID 1825; inhibition, % at 5 µM; actives 0.78% (n = 290,000); in the data active = inhibition above about 22%;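 also: 0% = plate median of test compound wells and 100% = cytotoxic reference compound wells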
# CSC inhib: cancer stem cell inhibition. cancer stem cell-like cells viability, luminescence. inhibition, % at 7.5 µM. actives 1.1% (n = 300,000); in the data active = inhibition above about 75%; tested in HMLE shEcad cells
# aSyn UTR inh: 5' untranslated region of α-synuclein, MLPCN primary screen. alpha-synuclein 5'UTR reporter, inhibitor activity. inhibition, % (tested at 7.5 µM). actives 0.82% (n = 300,000); in the data active = inhibition above about 60%;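 also: H4 neuroglioblastoma cells stably carrying SNCA 5'UTR luciferase fusion; 0% = DMSO wells and 100% = positive control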
# KLF5 inh: suppresses KLF5 promoter-driven expression. inhibition, % at 5 µM. DLD-1 KLF5 promoter-luciferase reporter, luminescence. AID 1700. actives 0.23% (n = 290,000);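 active = inhibition above a per-plate limit of that plate's mean compound inhibition plus 3 SD, cut at about 60% in these data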;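 also: 0% = DMSO wells and 100% = LY294002 at 200 µM; higher means less KLF5 promoter-driven luciferase light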
# * hit, by the source's call; nt = no result shown; ! = not confirmed by another sample. Most compounds without a hit are left out; they make up all but 3% or so of the library.
SMILES,SKKanGAS inh,IEC-6 cytotox,CSC inhib,aSyn UTR inh,KLF5 inh
Cc1c(O)cccc1C(=O)N[C@@H](CSc1ccccc1)[C@H](O)CN1C[C@H]2CCCC[C@H]2C[C@H]1C(=O)NC(C)(C)C,9,2,78*!,-23,13
COc1cccc(/C=N/n2c(N)c(S(=O)(=O)c3cccs3)c3nc4ccccc4nc32)c1OC,21,-6,5,10,7
N#CC(c1ccccc1)c1ccc2c(C(F)(F)F)cc(C(F)(F)F)nc2n1 (centres undefined),-3,10,-6,31,-8
O=C(NNc1c(Cl)cc(Cl)cc1Cl)C1CCC1,1,4,-6,2,2
CCN(CC)S(=O)(=O)c1ccc(NC(=O)Nc2cccc(C(F)(F)F)c2)cc1,25,17,83*,39,-14
CC(OC(=O)CN1C(=O)NC2(CCCC2)C1=O)C(=O)Nc1cccc(Cl)c1 (centres undefined),8,3,0,-1,-33
Cc1ccc(C(=O)Nc2ccc3ccccc3c2)cc1,-5,0,21,66*,72*
CC(/C=C1\SC(=S)N(CCCC(=O)Nc2ccc(C(=O)O)c(O)c2)C1=O)=C\c1ccccc1,100*,0,22,28,2
Cc1ccc(OCCCOc2cccc3cccnc23)cc1C,37,-6,4,-31,-20
Cc1ccccc1S(=O)(=O)Cc1ccc(C(=O)N2CCN(c3cccc(C)c3C)CC2)o1,18,18,66,101*,5
COc1ccc(C2=Nn3c(nnc3-c3ccccc3F)SC2)cc1OC1CCCC1,nt,nt,82*,nt,nt
CCn1c(C)cc(/C=C2/SC(=S)NC2=O)c1C,11,0,-13,-67,-42
C/C(=N\NC(=O)c1ccccc1OCc1ccc(F)cc1)c1ccccn1,nt,nt,31,nt,nt
COc1ccc(NC(=O)C2CC(=O)N/C(=N/N=C/c3ccccc3)S2)cc1 (centres undefined),-2,0,-11,-3,0
O=C1C(Cc2ccccc2)Nc2ncnc(N3CCN(c4ccccc4)CC3)c2N1Cc1ccc(Cl)cc1 (centres undefined),10,nt,31,23,nt
CC(C)n1cnc2c(NCc3ccccc3)nc(NCc3ccccc3)nc21,90*,nt,12,28,nt
COc1cc(/C=C2\SC(=Nc3ccccc3)N(CCc3c[nH]c4ccccc34)C2=O)ccc1OC(C)C(=O)O (centres undefined),54*,-4,41,-12,-39
CC1CC(C)CN(S(=O)(=O)c2ccc(C(=O)NCCCn3ccnc3)cc2)C1 (centres undefined),1,4,101*,98*,6
CC(C)c1ccc(OCC(=O)NNC(=S)NC(=O)C2CC2)cc1,96*,10,-11,-12,-12
CCC(=NCc1ccc(Cl)c(Cl)c1)c1nc(-c2ccco2)oc1O,6,-6,102*,28,-16
COc1ccc(NC(=O)c2c(-c3ccccc3)noc2C)c(OC)c1,-5,-5,18,-12,-15
NS(=O)(=O)c1ccc(CNC(=S)NC2CC2)cc1,-1,4,-21,-15,-5
O=C(NC1CCCC1)C(c1ccccc1)N(C(=O)c1csnn1)c1ccccc1F (centres undefined),10,3,-4,6,-2
Cc1csc(NC(=O)c2ccc3ccccc3n2)n1,60*,5,-8,-46,-118
Cc1cccc2sc(NNC(=O)c3cc(-c4cccs4)nc4ccccc34)nc12,88*,0,103*,-50,5
SMILES,SKKanGAS inh,IEC-6 cytotox,CSC inhib,aSyn UTR inh,KLF5 inh
O=C(NNC(=O)c1cccc2ccccc12)c1ccc2c(c1)OCO2,-2,-2,-4,-94,-53
CC(C)(C)c1ccc(-c2cc(N)n[nH]2)cc1,3,-8,-2,91*,0
Cc1cccc(OCCCCc2c(C)n[nH]c2C)c1C,99*,-3,25,-23,-23
Cc1ccc(OCC(=O)Nc2cccnc2Cl)cc1C,-6,-10,-11,-57,-13
COc1cc(OC)cc(-c2sc3ccc(OC)cc3c2C#CCO)c1,nt,nt,102*,nt,nt
CC1=NN(c2ccccc2)C(=O)/C1=C\c1cc(C)n(-c2ccccc2)c1C,-3,25*,-3,-82,-43
CCCn1c(=O)c(C(=O)N/N=C/c2ccc(F)cc2)c(O)c2ccccc21,103*,-1,9,-6,-7
CCC(Oc1ccccc1)C(=O)NC1C(=O)N2C1SC(C)(C)C2C(=O)O (centres undefined),111*,-4,2,-7,3
CCC1=Nc2cc(C(=O)NCCN3CCOCC3)ccc2Sc2ccc(Br)cc21,-7,0,6,8,-16
Cc1ccc(S(=O)(=O)N/N=C\c2cn(CC(N)=O)c3ccccc23)cc1,0,-10,-17,8,-10
COc1ccc2[nH]c(C(=O)O)c(NS(=O)(=O)c3ccc(C)cc3C)c2c1,-6,1,-5,29,-10
O=C(COC(=O)Cc1ccc(Br)cc1)Nc1ccc(Cl)cn1,nt,nt,3,nt,nt
COC(=O)c1ccc(COc2ccccc2/C=C(\C#N)C(=O)Nc2c(C)cccc2C)cc1,24,-2,102*,-82,-8
CCc1ccc(NC(=S)Nc2ccc(S(=O)(=O)Nc3ncccn3)cc2)cc1,-2,7,-7,-27,-6
CCc1c(O)nc(SCC(=O)N2CCc3cc(OC)c(OC)cc3[C@@H]2C)[nH]c1=O,2,2,-1,-7,-9
CCCCCCSc1ccc([C@H]2N[C@@](C)(C(=O)OC)[C@H]3C(=O)N(CC)C(=O)[C@@H]23)cc1,7,nt,78*,2,nt
O=C(N/N=C/c1cccc(O)c1)c1cc(-c2ccc3c(c2)OCO3)n[nH]1,21,-1,76*,3,-34
O=C(Nc1ccc(F)cc1)c1cccnn1,2,2,-7,-25,-18
CN(Cc1ccc(OC(F)F)cc1)Cc1nc2c(Br)cc(Br)cc2c(=O)[nH]1,62*,3,32,-23,-6
Cc1nc(-c2ccc(S(=O)(=O)Nc3cccc(S(N)(=O)=O)c3)s2)cs1,6,1,-7,-9,16
O=C(NCc1cccnc1)/C(=C\c1ccc(-c2ccc(Br)cc2)o1)S(=O)(=O)c1ccccc1,-6,3,10,-138,3
Oc1ccc2ccccc2c1/C=N/c1nc2c(s1)CCCC2,-3,-4,-3,19,-39
COc1ccc(C2CC(c3cccs3)=NN2C(=O)CSc2nc(=O)n3ccc(C)cc3n2)cc1 (centres undefined),15,nt,-13,-19,nt
COc1cc(NC(C)CCCN)c2ncccc2c1 (centres undefined),4,nt,105*,3,nt
COc1cc(NC(=O)CSc2nnc(-c3ccncc3)o2)cc(OC)c1OC,-1,-2,-1,-15,-13
